Source: PubChem BioAssay
Shown are actives, neighbours in structure and some others; about 6% of the full set was active somewhere.
Tau fluor cs – counter-screen for tau fibril formation inhibitors; tau K18 P301L Alexa594 fluorescence, heparin fibrillization; Potency, µM (titrated, usually from 57.7 µM), inactives show top-dose activity change, negative = decrease; 280,000 tested, 0.93% active; also: nearly all actives have a fitted effect of over 55% in size
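Human K18 P301L tau (15 uM unlabeled plus 0.24 uM Alexa 594-labeled, final) in 100 mM sodium acetate pH 7 was mixed with compound and 20 uM heparin and incubated 6 hr at 37 C.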
Sfp inh – Sfp phosphopantetheinyl transferase inhibition; AID 1490; 310,000 tested, 3.5% active; Q9F4F7; Biochemical Sfp PPTase activity, qHTS; Potency, µM, for the others: largest response in the series, negative = inhibition, actives largely listed as inhibitors;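 also: the enzyme is Sfp with the accession as filed and its product quenches rhodamine fluorescence; 0% = enzyme reaction without inhibitor and -100% = no enzyme wells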
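Fluorescence-quenching assay: 15 nM Sfp-PPTase preincubated 15 min at room temperature with compound, then 5 uM rhodamine-CoA and 12.5 uM BHQ-2-labelled YbbR peptide added. Fluorescence (ex 525/em 598 nm) read at start and after 30 min; difference gives rate.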
PLK1 PBD inh – blocks phosphopeptide binding to human PLK1 polo-box domain. P53350. Plk1 PBD binding of FITC phosphopeptide, fluorescence polarization. Potency, µM, without a hit: max response, negative = inhibition, usual class: inhibitors. 360,000 tested, 2.8% active; also: series mostly up to about 57 µM; nearly all actives have a fitted effect of over 65% in size
Tau fibril ThT – inhibitors of human tau fibril formation, thioflavin T binding | Potency, µM (doses to about 57.4 µM), for inactives: at the highest dose activity, negative = inhibition, actives largely listed as inhibitors | 270,000 tested, 2.1% active | recombinant tau K18 P301L (four-repeat tau fragment), heparin-induced fibrillization, ThT fluorescence; also: nearly all actives have a fitted effect of over 55% in size
Target sequence (P10636 561-689 P618L limits assumed): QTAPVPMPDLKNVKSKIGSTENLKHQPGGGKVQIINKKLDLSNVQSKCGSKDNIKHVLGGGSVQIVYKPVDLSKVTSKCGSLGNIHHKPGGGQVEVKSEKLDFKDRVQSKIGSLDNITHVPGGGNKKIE
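Recombinant human tau K18 fragment […] carrying P301L, 15 uM unlabeled plus 0.24 uM Alexa 594-labeled, was fibrillized with 20 uM heparin in 100 mM sodium acetate pH 7 for 6 hr at 37 C; 30 uM ThT fluorescence read after 1 hr.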
VDR inhibitor – inhibitors of human vitamin D receptor; Potency, µM, inactives show max response, negative = inhibition, most hits filed as inhibitors; AID 504847; P11473; VDR-SRC2-3 peptide fluorescence polarization, 2 h; 400,000 tested, 0.93% active
Target sequence (P11473 whole entry, looked up): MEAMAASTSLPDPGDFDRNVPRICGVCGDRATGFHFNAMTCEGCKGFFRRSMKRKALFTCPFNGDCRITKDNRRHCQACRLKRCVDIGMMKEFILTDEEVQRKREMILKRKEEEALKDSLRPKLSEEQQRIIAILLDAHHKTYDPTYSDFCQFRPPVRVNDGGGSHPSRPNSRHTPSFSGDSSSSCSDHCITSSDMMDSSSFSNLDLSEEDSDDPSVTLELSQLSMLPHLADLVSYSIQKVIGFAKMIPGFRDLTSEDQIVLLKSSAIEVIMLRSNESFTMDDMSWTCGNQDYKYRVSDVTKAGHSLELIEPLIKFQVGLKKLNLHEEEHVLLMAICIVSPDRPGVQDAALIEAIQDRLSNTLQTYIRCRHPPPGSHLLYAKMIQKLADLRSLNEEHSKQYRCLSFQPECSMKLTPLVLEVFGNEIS
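Measured by FP: displacement of SRC2-3 coactivator peptide from VDR by library compounds, following a two-hour ambient incubation.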
Tau FP inhib – inhibitors of human tau fibril formation | P10636 | Potency, µM (highest dose often 57.7 µM), for inactives: top-dose activity, negative = inhibition, actives largely listed as inhibitors | K18 P301L tau heparin fibrillization, Alexa594 FP, 6 h | 280,000 tested, 0.39% active; also: nearly all actives have a fitted effect of over 55% in size
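Steps: dispense K18 P301L tau (15 uM plus 0.24 uM Alexa 594 tracer, final) in pH 7 sodium acetate; add compound; add heparin (20 uM final); incubate 6 hr, 37 C; add ThT (30 uM final); after 1 hr ambient, read FP.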
* marks the source's active call; other numbers are inactive results; ? = inconclusive; / = no result given; [ ] = another dose, or the depositor's remark. Calls follow the shape of the dose curve; as a rule, active = well fitted curve in the direction sought with a large enough effect; inconclusive = small, poorly fitted or top-dose-only effect, or another doubt; inactive = no such curve, though single readings can be large; an effect the other way counts as inactive or inconclusive. Unless noted, % is scaled to controls: 0 for no effect and ±100 for the full control effect; potency is read from the fitted curve at half-maximal effect.

SMILES	Tau fluor cs	Sfp inh	PLK1 PBD inh	Tau fibril ThT	VDR inhibitor	Tau FP inhib
COc1ccc2c(c1)c[n+](C)c1c3cc(OC)c(OC)cc3ccc21	/	/	12µM*	/	/	/
Cc1ccccc1OCC(=O)NC(Cc1c[nH]c2ccccc12)C(=O)O (stereo not given)	-14%	13%	-6%	-14%	-1%	1%
CC(C)(C)c1cc(C(=O)Nc2cccnc2)cc(C(=O)Nc2cccnc2)c1	/	4%	?	/	?	/
C[C@H](CO)N1C[C@H](C)[C@@H](CN(C)CC2CCCCC2)Oc2c(NC(=O)Cc3ccccc3)cccc2C1=O	/	/	19µM*	/	?	/
C/C=C/C1=Cc2ccccc2C(CC(=O)OC)N1C(=O)OC (stereo not given)	2%[11.6 µM]	9%	/	3%[11.5 µM]	/	2%[11.6 µM]
COc1ccc(-c2cc(=O)n(-c3nc4ccccc4[nH]3)[nH]2)cc1	?	2%	-10%	32µM*	-17%	-17%
COC(=O)CN1C(=S)N(c2ccc(OC)cc2)C(=O)/C1=C/c1ccc(N2CCOCC2)cc1	-28%	6%	-23%	?	-11%	13%
COc1ccc(Cc2c3cc(OC)c(OC)cc3cc[n+]2C)cc1OC	10%	79µM*	?	-3%	-12%	1%
COCCNc1nc(-c2ccccc2F)c2sc(-c3ccccc3)cc2n1	/	/	-6%	/	/	/
COc1cccc(OCC(O)CN2CCC(CN3C(=O)c4cccc5cccc(c45)C3=O)CC2)c1 (stereo not given)	-9%	-3%	-16%	-6%	12%	7%
CC(C)(C)c1nnc(NC(=O)c2ccc3c(c2)OCO3)s1	/	22µM*	6µM*	/	79µM*	/
S=C(Nc1ccc(Br)cc1Cl)Nn1cnnc1	2%	22µM*	9.5µM*	-4%	?	-9%
O=C(Nc1ccc2oc(-c3ccccc3)nc2c1)c1cccnc1	-17%	11%	-1%	-14%	21%	4%
C(=N\Nc1nc2ccccc2[nH]1)/c1cccs1	?	-19%	-4%	5µM*	-14%	18µM*
COc1ccc(-n2c(SCc3ccccc3)nc3c([nH]c4ccccc43)c2=O)cc1	-4%	/	/	11%	2%	-9%
Cc1ccc(N2C(=O)C3C4C=CC(CNC(=S)N5CCN(c6ccccc6)CC5)(O4)C3C2=O)cc1 (stereo not given)	15%	13µM*	-19%	-5%	-20%	13%
CCOC(=O)N1CCN(S(=O)(=O)c2ccc(Cl)cc2)CC1	/	2%	2%	/	-9%	/
S=C1Cc2ccccc2N1	8.9µM*[quencher]	3.2µM*	12µM*	0.71µM*	2.2µM*	?
Cc1ccc(C(=O)N(CCCN(C)C)c2nc3ccc(Cl)cc3s2)cc1C	-29%	56µM*	1%	-13%	14%	-7%
O=C(Nc1nnc([C@@H]2C[C@H](O)[C@@H](CO)O2)s1)c1c(F)cccc1F	/	/	4%	/	/	/
Cc1nc(SCc2cccc(F)c2)c2oc3ccccc3c2n1	-24%	40µM*	4%	?	-20%	-3%
COc1ccc(CN2CSC(=S)N(Cc3ccccc3)C2)cc1	/	8%	-4%	/	9%	/
Cc1ccc(C2C(C#N)=C(N)SC(N)=C2C#N)o1	?	13µM*	/	14µM*	/	18µM*
COc1ccc(-c2nc(S(=O)(=O)c3ccc(C)cc3)c(N3CCCCC3)o2)cc1	-29%	/	/	?	89µM*	5%
CC(C)CNC(=O)c1ccc(C2SCC(=O)N2Cc2ccccc2)cc1 (stereo not given)	-7%	13%	24µM*	-3%	79µM*	-2%
SMILES	Tau fluor cs	Sfp inh	PLK1 PBD inh	Tau fibril ThT	VDR inhibitor	Tau FP inhib
CCN(CC)S(=O)(=O)c1ccc(NC(=O)[C@H](CSCc2ccccc2)N2Cc3ccccc3C2=O)cc1	-20%	/	/	-3%	-10%	-1%
CC[C@]12c3[nH]c4cc(-c5ccco5)ccc4c3CCN1C(=O)[C@@H](CC(=O)NC/C=C(\C)CCC=C(C)C)C[C@@H]2C(=O)N1CCN(C(=O)c2ccco2)CC1	/	/	24µM*	/	-26%	/
O=C(Nc1cccc(O)c1)c1ccccc1	-4%	13%	-5%	-7%	12%	7%
CCOc1ccc(N2C(=O)CC(Sc3ccccc3C(=O)O)C2=O)c([N+](=O)[O-])c1 (stereo not given)	-26%	13µM*	27µM*	?	-24%	-3%
O=C(CCCN1C(=O)CCC1=O)Nc1ccccc1F	-16%	79µM*	?	?	-14%	-14%
CCC(Sc1ncccc1C(=O)O)C(=O)N1CCCC1 (stereo not given)	-8%	11µM*	-17%	-11%	11%	?
O=C(O)CCC(=O)Nc1ccc(NC(=O)c2ccc(Cl)cc2Cl)c(Cl)c1	3%	5%	21µM*	-2%	-11%	4%
COCc1cc(C)nc(SCC(=O)Oc2ccc(Cl)cc2)c1C#N	-18%	-25%	-7%	?	-11%	8%
Cc1c(CC(=O)O)c(=O)oc2c(C)c3occ(-c4ccc(Br)cc4)c3cc12	/	-17%	30µM*	/	?	/
COc1ccc(S(=O)(=O)N[C@H](C(=O)O)C(C)C)cc1	6%	5%	2%	-9%	-18%	0%
C/C(=N\NC(=O)Cc1csc(N2CCOCC2)n1)c1ccccc1	-10%	-9%	-2%	-8%	7%	4%
COc1ccccc1CNc1nc2c(S(=O)(=O)c3ccccc3)nnn2c2ccc(Cl)cc12	1%	/	/	15%	-6%	?
COCCCNC(=O)c1cnn(-c2ccccc2Cl)c1C1CCN(C(=O)OC(C)(C)C)CC1	-10%	/	/	-5%	23%	2%
CC(=O)C1=C(c2ccccc2)N(C(C)=O)n2c(nnc2C2CCCCC2)S1	-11%	/	/	?	2%	-17%
Cc1nc(-c2ccc(S(=O)(=O)N3CCN(c4cccc(C)c4C)CC3)cc2)co1	/	-2%	24µM*	/	?	/
Cc1cccc(N2C(=O)/C(=C\c3ccc(C(=O)O)cc3)c3ccccc3C2=O)c1	-8%	5%	6.7µM*	-11%	?	-4%
CCCNC(=S)N1CCC(NC(=O)C2CCCCC2)CC1	7%	7%	24µM*	4%	?	6%
CSc1ccccc1C(=O)C1CCCN(C(=O)c2cccc(Cn3cccn3)c2)C1 (stereo not given)	/	/	-27%	/	/	/
COc1cc2c(cc1OC)CN(C(=O)CCNC(=O)c1ccccc1Cl)CC2	/	/	-3%	/	-5%	/
Cc1cccc(C)c1NS(=O)(=O)c1ccc(-c2cnc(C3CC3)o2)cc1	/	-5%	3%	/	-7%	/
Oc1c(C(c2ccc(Cl)cc2)N2CCC3(CC2)OCCO3)sc2nc(-c3ccco3)nn12 (stereo not given)	-8%	/	/	-11%	21%	-11%
COC(=O)c1ccc(Cn2nnc3ccccc3c2=O)o1	-24%	15%	-7%	-23%	0%	-12%
